According to PubChem BioAssay AID1851 (National Center for Advancing Translational Sciences (NCATS), 2009):
Several values for one entry are separate records, joined by “and”; a condition that tells them apart may be missing. Identical values can stand only once. The whole screen tested about 16,000 compounds, of which about 2,600 (16%) were called active. Not shown: some 20% with an inconclusive outcome. Calls follow the shape of the dose curve; as a rule, active = well fitted curve in the direction sought with a large enough effect; inconclusive = small, poorly fitted or top-dose-only effect, or effect the other way; inactive = no such curve, though single readings can be large or run the other way. Not all results are given here.

biological target: Cytochrome P450 2D6 (Homo sapiens) (UniProt P10635); assay: Cytochrome panel assay with activity outcomes; conditions: recombinant CYP, pro-luciferin dealkylation, luminescence, p450-cyp2d6; series mostly up to 57.1 µM
% is scaled to controls: 0 for no effect and ±100 for the full control effect.

Chain of Cytochrome P450 2D6 (Homo sapiens) (P10635 whole entry, looked up): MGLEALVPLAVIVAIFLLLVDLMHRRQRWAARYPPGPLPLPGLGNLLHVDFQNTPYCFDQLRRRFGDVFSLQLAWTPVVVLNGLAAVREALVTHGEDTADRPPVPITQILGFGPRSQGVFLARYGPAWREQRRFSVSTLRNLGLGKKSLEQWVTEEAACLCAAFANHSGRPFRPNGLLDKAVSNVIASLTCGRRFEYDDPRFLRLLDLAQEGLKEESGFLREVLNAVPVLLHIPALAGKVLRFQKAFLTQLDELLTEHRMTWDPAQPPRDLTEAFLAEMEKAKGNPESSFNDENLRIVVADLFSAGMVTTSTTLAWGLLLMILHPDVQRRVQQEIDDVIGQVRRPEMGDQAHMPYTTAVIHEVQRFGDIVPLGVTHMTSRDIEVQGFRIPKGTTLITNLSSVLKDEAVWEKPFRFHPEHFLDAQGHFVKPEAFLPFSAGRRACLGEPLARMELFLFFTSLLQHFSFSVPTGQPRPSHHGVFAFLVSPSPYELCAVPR

AC50, inactive:
COc1ccc(Oc2ncc3nc(C)c(=O)n(C[C@H]4CCCO4)c3n2)cc1, CCOC(=O)c1cn(-c2nc(-c3ccc(Cl)cc3)cs2)c2c(F)c(N3CC(C)OC(C)C3)c(F)cc2c1=O (stereo not drawn), CS(=O)(=O)c1nc2ccccc2n1Cc1ccccc1, Cc1ccc(C2C3=C(CCCC3=O)Nc3nc(SCC(=O)NCc4ccco4)[nH]c(=O)c32)cc1 (stereo not drawn), N#CC(c1ccccn1)(c1ncc(C(F)(F)F)cc1Cl)N1CCOCC1 (stereo not drawn), COC(=O)c1ccc(NC(C)=O)o1, Cc1c(Cl)c([N+](=O)[O-])nn1CC(=O)Nc1c(C)n(C)n(-c2ccccc2)c1=O, C[C@@]12CCC(=O)C=C1CC[C@@H]1[C@@H]2[C@H](O)C[C@]2(C)[C@@H]1CC[C@]2(O)C(=O)COC(=O)CCC(=O)O, COc1ccc(NC(=O)CC#N)cc1OC, C1CCc2c(nc3nnnn3c2NC2CCCC2)C1, COc1cccc(-c2ccc3ncnc(NC4CCNCC4)c3c2)c1, Cc1ccc(-n2[nH]c(C)c(C=Nc3ccc4[nH]c(=O)[nH]c4c3)c2=O)cc1C, CCCCCC(=O)N1CC2(CC(c3cccc(NC(=O)c4ccccc4)c3)=NO2)C[C@@H]1C(N)=O (stereo partly drawn), Cc1ccc(Sc2ccc(NC(=O)c3ccc(S(C)(=O)=O)cc3Cl)cc2)cc1, O=C(CNC(=O)c1ccco1)OCc1c(F)cccc1Cl, COc1ccc2cc3cc(C(=O)NCCCN4CCOCC4)oc3nc2c1, CC1(O)CC(=O)N(c2ccccc2)O1 (stereo not drawn), O=C1C=C(NCCN2CCOCC2)CC(c2ccccc2)C1 (stereo not drawn)

AC50, active:
O=[N+]([O-])c1ccc(N/N=C\c2cccn2-c2ccccc2)nc1 4.47 µM, CN(Cc1ccco1)c1ncnc2ccc(-c3cccnc3)cc12 2 µM

activity, negative = inhibition, inactive:
CO[C@@H]1COC(=O)[C@H]2CCCN2C(=O)[C@@H](C)COC(=O)[C@H](COCc2ccccc2)NC(=O)C/C=C\[C@H]1C 1.71% [at 11.4 µM], O=S(=O)(O)c1cc(N=[N+]([O-])c2cc(S(=O)(=O)O)c3ccccc3c2)cc2ccccc12 -20.1% [at 11.4 µM], O=C1C[C@@H](O)[C@@H](O)[C@H]2[C@@H]3C(=O)N(Cc4ccc5c(c4)OCO5)C(=O)[C@@H]3CC[C@H]12 14% [at 11.4 µM] and -16.6% [at 11.4 µM]
